Data published in PMC11006913.
Numbering of substitutions follows the chain as printed.

What was measured:
Assay in all cases: PBM; 200 nM protein, PBS
Settings in all cases: dsDNA, one strand shown
[1] = target: NKX2-5 (Homo sapiens, UniProt P52952 125-210, R139K)
[2] = target: HOXA2 (Homo sapiens, UniProt O43364 129-215, R185T)
[3] = target: MSX2 (Homo sapiens, UniProt P35548 130-214, R199I)
[4] = target: HOXD13 (Homo sapiens, UniProt P35453 263-343, T313R)
[5] = target: HOXA2 (Homo sapiens, UniProt O43364 129-215, R185K)
[6] = target: HOXD13 (Homo sapiens, UniProt P35453 263-343)
[7] = target: MSX2 (Homo sapiens, UniProt P35548 130-214)
[8] = target: VAX1 (Homo sapiens, UniProt Q5SQQ9 86-172)
[9] = target: HOXD13 (Homo sapiens, UniProt P35453 263-343, T313A)
[10] = target: MSX2 (Homo sapiens, UniProt P35548 130-214, F161Y)
[11] = target: VAX1 (Homo sapiens, UniProt Q5SQQ9 86-172, T142I)
[12] = target: HOXA2 (Homo sapiens, UniProt O43364 129-215, Y150S)
[13] = target: HOXA2 (Homo sapiens, UniProt O43364 129-215)
[14] = target: VAX1 (Homo sapiens, UniProt Q5SQQ9 86-172, K157R)
[15] = target: NKX2-5 (Homo sapiens, UniProt P52952 125-210)
[16] = target: HOXA4 (Homo sapiens, UniProt Q00056 201-287, W262R)
[17] = target: HOXA4 (Homo sapiens, UniProt Q00056 201-287, R217L)
[18] = target: ALX1 (Homo sapiens, UniProt Q15699 118-204, L144V)
[19] = target: ALX1 (Homo sapiens, UniProt Q15699 118-204, L144R)
[20] = target: HOXA4 (Homo sapiens, UniProt Q00056 201-287)
[21] = target: ALX1 (Homo sapiens, UniProt Q15699 118-204)
[22] = target: HOXA4 (Homo sapiens, UniProt Q00056 201-287, W262F)
[23] = target: T1, NKX2-6 (Homo sapiens, UniProt A6NCS4 118-204, R150C)
T1 sequence: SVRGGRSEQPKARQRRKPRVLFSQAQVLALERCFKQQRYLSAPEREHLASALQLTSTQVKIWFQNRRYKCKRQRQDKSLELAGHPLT

[24] = target: T2, NKX2-6 (Homo sapiens, UniProt A6NCS4 118-204)
T2 sequence: T1 sequence with C33R

[25] = target: T3, NKX2-6 (Homo sapiens, UniProt A6NCS4 118-204, F151L)
T3 sequence: T1 sequence with C33R, F34L

[26] = target: NKX3-2 (Homo sapiens, UniProt P78367 192-278, P234S)
[27] = target: NKX3-2 (Homo sapiens, UniProt P78367 192-278)
[28] = target: T4, NKX2-4 (Homo sapiens, UniProt Q9H2Z4 175-261, R246Q)
T4 sequence: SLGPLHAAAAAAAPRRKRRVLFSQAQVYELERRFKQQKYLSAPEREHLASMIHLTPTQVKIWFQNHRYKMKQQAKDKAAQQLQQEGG

[29] = target: PROP1 (Homo sapiens, UniProt O75360 56-141)
[30] = target: PROP1 (Homo sapiens, UniProt O75360 56-141, R99H)
[31] = target: PROP1 (Homo sapiens, UniProt O75360 56-141, F88S)
Chain of PROP1 (Homo sapiens, UniProt O75360 56-141, F88S) (O75360 56-141 F88S): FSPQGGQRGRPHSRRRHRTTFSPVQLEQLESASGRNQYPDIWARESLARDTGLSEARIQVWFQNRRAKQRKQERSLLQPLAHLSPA

Chain of NKX2-5 (Homo sapiens, UniProt P52952 125-210, R139K) (P52952 125-210 R139K): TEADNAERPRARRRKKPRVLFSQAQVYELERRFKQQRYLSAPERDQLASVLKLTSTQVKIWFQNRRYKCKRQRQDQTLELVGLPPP
Chain of NKX3-2 (Homo sapiens, UniProt P78367 192-278) (P78367 192-278): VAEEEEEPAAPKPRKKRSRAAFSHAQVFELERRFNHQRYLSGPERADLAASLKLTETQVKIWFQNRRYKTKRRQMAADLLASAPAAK
Chain of NKX3-2 (Homo sapiens, UniProt P78367 192-278, P234S) (P78367 192-278 P234S): as the sequence (P78367 192-278) above, with P43S counted along it
Chain of NKX2-5 (Homo sapiens, UniProt P52952 125-210) (P52952 125-210): as the sequence (P52952 125-210 R139K) above, with K15R counted along it
Chain of ALX1 (Homo sapiens, UniProt Q15699 118-204) (Q15699 118-204): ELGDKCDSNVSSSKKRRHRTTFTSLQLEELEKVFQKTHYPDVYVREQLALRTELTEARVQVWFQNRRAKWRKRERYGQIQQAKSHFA
Chain of ALX1 (Homo sapiens, UniProt Q15699 118-204, L144V) (Q15699 118-204 L144V): as the sequence (Q15699 118-204) above, with L27V counted along it
Chain of ALX1 (Homo sapiens, UniProt Q15699 118-204, L144R) (Q15699 118-204 L144R): as the sequence (Q15699 118-204) above, with L27R counted along it
Chain of HOXA2 (Homo sapiens, UniProt O43364 129-215, Y150S) (O43364 129-215 Y150S): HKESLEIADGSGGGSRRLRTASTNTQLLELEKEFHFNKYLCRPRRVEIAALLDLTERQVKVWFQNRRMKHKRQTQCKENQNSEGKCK
Chain of MSX2 (Homo sapiens, UniProt P35548 130-214, R199I) (P35548 130-214 R199I): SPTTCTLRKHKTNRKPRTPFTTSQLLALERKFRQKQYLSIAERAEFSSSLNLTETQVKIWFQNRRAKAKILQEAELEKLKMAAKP
Chain of HOXA4 (Homo sapiens, UniProt Q00056 201-287, W262R) (Q00056 201-287 W262R): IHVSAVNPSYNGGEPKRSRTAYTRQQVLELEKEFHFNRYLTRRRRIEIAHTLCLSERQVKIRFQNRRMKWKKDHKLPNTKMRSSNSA
Chain of VAX1 (Homo sapiens, UniProt Q5SQQ9 86-172) (Q5SQQ9 86-172): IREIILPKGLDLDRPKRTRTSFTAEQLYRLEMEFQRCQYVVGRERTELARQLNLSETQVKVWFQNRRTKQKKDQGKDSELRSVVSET
Chain of HOXD13 (Homo sapiens, UniProt P35453 263-343, T313A) (P35453 263-343 T313A): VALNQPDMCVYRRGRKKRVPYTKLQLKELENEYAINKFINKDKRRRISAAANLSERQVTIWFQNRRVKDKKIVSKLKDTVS
Chain of PROP1 (Homo sapiens, UniProt O75360 56-141) (O75360 56-141): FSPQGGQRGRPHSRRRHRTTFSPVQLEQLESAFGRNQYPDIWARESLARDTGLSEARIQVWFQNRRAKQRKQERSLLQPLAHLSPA
Chain of HOXA2 (Homo sapiens, UniProt O43364 129-215) (O43364 129-215): as the sequence (O43364 129-215 Y150S) above, with S22Y counted along it
Chain of HOXA4 (Homo sapiens, UniProt Q00056 201-287, W262F) (Q00056 201-287 W262F): as the sequence (Q00056 201-287 W262R) above, with R62F counted along it
Chain of HOXA4 (Homo sapiens, UniProt Q00056 201-287) (Q00056 201-287): as the sequence (Q00056 201-287 W262R) above, with R62W counted along it
Chain of MSX2 (Homo sapiens, UniProt P35548 130-214) (P35548 130-214): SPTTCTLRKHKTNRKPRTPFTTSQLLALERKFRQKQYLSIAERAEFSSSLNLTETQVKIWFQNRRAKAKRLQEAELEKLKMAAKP
Chain of HOXA2 (Homo sapiens, UniProt O43364 129-215, R185K) (O43364 129-215 R185K): as the sequence (O43364 129-215 Y150S) above, with S22Y, R57K counted along it
Chain of VAX1 (Homo sapiens, UniProt Q5SQQ9 86-172, K157R) (Q5SQQ9 86-172 K157R): as the sequence (Q5SQQ9 86-172) above, with K72R counted along it
Chain of HOXA4 (Homo sapiens, UniProt Q00056 201-287, R217L) (Q00056 201-287 R217L): as the sequence (Q00056 201-287 W262R) above, with R17L, R62W counted along it
Chain of MSX2 (Homo sapiens, UniProt P35548 130-214, F161Y) (P35548 130-214 F161Y): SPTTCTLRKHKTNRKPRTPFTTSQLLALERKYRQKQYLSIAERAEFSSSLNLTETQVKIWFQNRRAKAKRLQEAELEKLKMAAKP
Chain of HOXD13 (Homo sapiens, UniProt P35453 263-343) (P35453 263-343): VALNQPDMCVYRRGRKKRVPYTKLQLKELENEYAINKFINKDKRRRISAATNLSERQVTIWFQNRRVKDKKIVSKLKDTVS
Chain of HOXD13 (Homo sapiens, UniProt P35453 263-343, T313R) (P35453 263-343 T313R): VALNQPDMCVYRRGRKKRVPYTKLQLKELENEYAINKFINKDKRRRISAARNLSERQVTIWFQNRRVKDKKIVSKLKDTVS
Chain of HOXA2 (Homo sapiens, UniProt O43364 129-215, R185T) (O43364 129-215 R185T): as the sequence (O43364 129-215 Y150S) above, with S22Y, R57T counted along it
Chain of PROP1 (Homo sapiens, UniProt O75360 56-141, R99H) (O75360 56-141 R99H): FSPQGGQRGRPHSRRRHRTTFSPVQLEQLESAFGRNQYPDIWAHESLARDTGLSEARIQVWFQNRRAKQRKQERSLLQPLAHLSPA
Chain of VAX1 (Homo sapiens, UniProt Q5SQQ9 86-172, T142I) (Q5SQQ9 86-172 T142I): as the sequence (Q5SQQ9 86-172) above, with T57I counted along it

**Q.** How did the binding signal [1] turn out when CCCTGGCC was run?
**A.** 8.8 upbm affinity estimate (log intensity, higher = more binding, comparable within an allelic series)

**Q.** What about the binding signal [2] of the same sequence?
**A.** 6.94 upbm affinity estimate (log intensity, higher = more binding, comparable within an allelic series)

**Q.** And the binding signal [3]?
**A.** 9.39 upbm affinity estimate (log intensity, higher = more binding, comparable within an allelic series)

**Q.** What about the binding signal [4] of the same sequence?
**A.** 9.22 upbm affinity estimate (log intensity, higher = more binding, comparable within an allelic series)

**Q.** And the binding signal [5]?
**A.** 10.1 upbm affinity estimate (log intensity, higher = more binding, comparable within an allelic series)

**Q.** What about the binding signal [6] of the same sequence?
**A.** 9.28 upbm affinity estimate (log intensity, higher = more binding, comparable within an allelic series)

**Q.** What about the binding signal [7] of the same sequence?
**A.** 9.37 upbm affinity estimate (log intensity, higher = more binding, comparable within an allelic series)

**Q.** And the binding signal [8]?
**A.** 6.64 upbm affinity estimate (log intensity, higher = more binding, comparable within an allelic series)

**Q.** What about the binding signal [9] of the same sequence?
**A.** 9.38 upbm affinity estimate (log intensity, higher = more binding, comparable within an allelic series)

**Q.** And the binding signal [10]?
**A.** 9.41 upbm affinity estimate (log intensity, higher = more binding, comparable within an allelic series)

**Q.** What about the binding signal [11] of the same sequence?
**A.** 6.9 upbm affinity estimate (log intensity, higher = more binding, comparable within an allelic series)

**Q.** What about the binding signal [12] of the same sequence?
**A.** 10.4 upbm affinity estimate (log intensity, higher = more binding, comparable within an allelic series)

**Q.** And the binding signal [13]?
**A.** 6.83 upbm affinity estimate (log intensity, higher = more binding, comparable within an allelic series)

**Q.** And the binding signal [14]?
**A.** 6.7 upbm affinity estimate (log intensity, higher = more binding, comparable within an allelic series)

**Q.** What about the binding signal [15] of the same sequence?
**A.** 8.75 upbm affinity estimate (log intensity, higher = more binding, comparable within an allelic series)

**Q.** What does the source list for CCCAACGG?
**A.** binding signal [1]: 8.75 upbm affinity estimate (log intensity, higher = more binding, comparable within an allelic series); binding signal [16]: 9.93 upbm affinity estimate (log intensity, higher = more binding, comparable within an allelic series); binding signal [17]: 9.99 upbm affinity estimate (log intensity, higher = more binding, comparable within an allelic series); binding signal [18]: 6.54 upbm affinity estimate (log intensity, higher = more binding, comparable within an allelic series); binding signal [19]: 6.52 upbm affinity estimate (log intensity, higher = more binding, comparable within an allelic series); binding signal [20]: 9.83 upbm affinity estimate (log intensity, higher = more binding, comparable within an allelic series); binding signal [21]: 6.46 upbm affinity estimate (log intensity, higher = more binding, comparable within an allelic series); binding signal [22]: 10 upbm affinity estimate (log intensity, higher = more binding, comparable within an allelic series); binding signal [15]: 8.76 upbm affinity estimate (log intensity, higher = more binding, comparable within an allelic series)

**Q.** CACACTTA was tested. Which binding signal [1] did it give?
**A.** 12.5 upbm affinity estimate (log intensity, higher = more binding, comparable within an allelic series)

**Q.** And the binding signal [23]?
**A.** 11.7 upbm affinity estimate (log intensity, higher = more binding, comparable within an allelic series)

**Q.** What about the binding signal [24] of the same sequence?
**A.** 13.5 upbm affinity estimate (log intensity, higher = more binding, comparable within an allelic series)

**Q.** What about the binding signal [25] of the same sequence?
**A.** 10.9 upbm affinity estimate (log intensity, higher = more binding, comparable within an allelic series)

**Q.** And the binding signal [26]?
**A.** 12.6 upbm affinity estimate (log intensity, higher = more binding, comparable within an allelic series)

**Q.** And the binding signal [15]?
**A.** 12.4 upbm affinity estimate (log intensity, higher = more binding, comparable within an allelic series)

**Q.** And the binding signal [27]?
**A.** 12.7 upbm affinity estimate (log intensity, higher = more binding, comparable within an allelic series)

**Q.** How did the binding signal [1] turn out when CGTCGGTC was run?
**A.** 8.88 upbm affinity estimate (log intensity, higher = more binding, comparable within an allelic series)

**Q.** What about the binding signal [23] of the same sequence?
**A.** 9.56 upbm affinity estimate (log intensity, higher = more binding, comparable within an allelic series)

**Q.** And the binding signal [24]?
**A.** 9.23 upbm affinity estimate (log intensity, higher = more binding, comparable within an allelic series)

**Q.** And the binding signal [25]?
**A.** 9.36 upbm affinity estimate (log intensity, higher = more binding, comparable within an allelic series)

**Q.** And the binding signal [15]?
**A.** 8.91 upbm affinity estimate (log intensity, higher = more binding, comparable within an allelic series)

**Q.** What does the source list for ACTTAAGA?
**A.** binding signal [1]: 12.3 upbm affinity estimate (log intensity, higher = more binding, comparable within an allelic series); binding signal [24]: 13.4 upbm affinity estimate (log intensity, higher = more binding, comparable within an allelic series); binding signal [28]: 12.9 upbm affinity estimate (log intensity, higher = more binding, comparable within an allelic series); binding signal [25]: 10.8 upbm affinity estimate (log intensity, higher = more binding, comparable within an allelic series)

**Q.** Which binding signal [1] does the source give for GTCCCAGA here?
**A.** 8.89 upbm affinity estimate (log intensity, higher = more binding, comparable within an allelic series)

**Q.** And the binding signal [24]?
**A.** 9.24 upbm affinity estimate (log intensity, higher = more binding, comparable within an allelic series)

**Q.** And the binding signal [25]?
**A.** 9.41 upbm affinity estimate (log intensity, higher = more binding, comparable within an allelic series)

**Q.** And the binding signal [15]?
**A.** 8.98 upbm affinity estimate (log intensity, higher = more binding, comparable within an allelic series)

**Q.** Which binding signal [1] does the source give for ACACGTGT here?
**A.** 9.32 upbm affinity estimate (log intensity, higher = more binding, comparable within an allelic series)

**Q.** And the binding signal [18]?
**A.** 6.61 upbm affinity estimate (log intensity, higher = more binding, comparable within an allelic series)

**Q.** What about the binding signal [19] of the same sequence?
**A.** 6.61 upbm affinity estimate (log intensity, higher = more binding, comparable within an allelic series)

**Q.** What about the binding signal [21] of the same sequence?
**A.** 6.65 upbm affinity estimate (log intensity, higher = more binding, comparable within an allelic series)

**Q.** And the binding signal [15]?
**A.** 9.25 upbm affinity estimate (log intensity, higher = more binding, comparable within an allelic series)

**Q.** Which binding signal [1] does the source give for AGTCCTTA here?
**A.** 11.3 upbm affinity estimate (log intensity, higher = more binding, comparable within an allelic series)

**Q.** What about the binding signal [23] of the same sequence?
**A.** 10.8 upbm affinity estimate (log intensity, higher = more binding, comparable within an allelic series)

**Q.** And the binding signal [15]?
**A.** 11.2 upbm affinity estimate (log intensity, higher = more binding, comparable within an allelic series)

**Q.** Which binding signal [1] does the source give for CACTTGTA here?
**A.** 12.5 upbm affinity estimate (log intensity, higher = more binding, comparable within an allelic series)

**Q.** And the binding signal [23]?
**A.** 11.6 upbm affinity estimate (log intensity, higher = more binding, comparable within an allelic series)

**Q.** And the binding signal [24]?
**A.** 13.4 upbm affinity estimate (log intensity, higher = more binding, comparable within an allelic series)

**Q.** And the binding signal [28]?
**A.** 12.9 upbm affinity estimate (log intensity, higher = more binding, comparable within an allelic series)

**Q.** What about the binding signal [25] of the same sequence?
**A.** 10.7 upbm affinity estimate (log intensity, higher = more binding, comparable within an allelic series)

**Q.** What about the binding signal [15] of the same sequence?
**A.** 12.3 upbm affinity estimate (log intensity, higher = more binding, comparable within an allelic series)

**Q.** AAGTGGGC was tested. Which binding signal [1] did it give?
**A.** 12.4 upbm affinity estimate (log intensity, higher = more binding, comparable within an allelic series)

**Q.** What about the binding signal [23] of the same sequence?
**A.** 11.5 upbm affinity estimate (log intensity, higher = more binding, comparable within an allelic series)

**Q.** And the binding signal [26]?
**A.** 12.8 upbm affinity estimate (log intensity, higher = more binding, comparable within an allelic series)

**Q.** What about the binding signal [15] of the same sequence?
**A.** 12.3 upbm affinity estimate (log intensity, higher = more binding, comparable within an allelic series)

**Q.** And the binding signal [27]?
**A.** 12.9 upbm affinity estimate (log intensity, higher = more binding, comparable within an allelic series)

**Q.** With GCGCGTCC as the sequence, how does the binding signal [1] read?
**A.** 8.83 upbm affinity estimate (log intensity, higher = more binding, comparable within an allelic series)

**Q.** And the binding signal [23]?
**A.** 9.52 upbm affinity estimate (log intensity, higher = more binding, comparable within an allelic series)

**Q.** And the binding signal [29]?
**A.** 6.74 upbm affinity estimate (log intensity, higher = more binding, comparable within an allelic series)

**Q.** What about the binding signal [30] of the same sequence?
**A.** 6.79 upbm affinity estimate (log intensity, higher = more binding, comparable within an allelic series)

**Q.** And the binding signal [31]?
**A.** 6.63 upbm affinity estimate (log intensity, higher = more binding, comparable within an allelic series)

**Q.** What about the binding signal [26] of the same sequence?
**A.** 10.6 upbm affinity estimate (log intensity, higher = more binding, comparable within an allelic series)

**Q.** What about the binding signal [15] of the same sequence?
**A.** 8.91 upbm affinity estimate (log intensity, higher = more binding, comparable within an allelic series)

**Q.** What about the binding signal [27] of the same sequence?
**A.** 10.6 upbm affinity estimate (log intensity, higher = more binding, comparable within an allelic series)
